# PubChem BioAssay (NCATS)
# Results filed as inconclusive are left out. Entries that show only a call come without a potency. Some structures have more than one record in an assay (separate samples or runs), and their calls can disagree. The source made the active and inactive calls. The call rests on the fitted dose curve; in most records, active means well fitted inhibition curve with a large enough effect; inconclusive means small, poorly fitted or top-dose-only effect; inactive means flat fitted curve, though single readings scatter.
# Assay: P-glycoprotein substrates identified in KB-8-5-11 adenocarcinoma cell line, qHTS therapeutic library screen (AID 1346987); further: nearly all actives have a fitted effect of over 65% in size
# Settings: KB-8-5-11 (P-gp overexpressing) viability, CellTiter-Glo, 72 h; series mostly up to 44.5 µM
# Procedure, shortened: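 Human cervical adenocarcinoma KB-8-5-11 cells, selected in colchicine to over-express P-gp and assayed without it, were exposed for 72 h to titrated compounds. An ATP-based luminescent viability signal gave AC50.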
# Potency means the concentration at half of the fitted maximal effect.
row,Compound,Potency
1,C[N+]1([O-])[C@@H]2CC(OC(=O)[C@H](CO)c3ccccc3)C[C@H]1[C@@H]1O[C@@H]12 (stereo not given in full),inactive
2,O=C(OCCN1CCCCC1)C(O)(c1ccccc1)c1ccccc1,inactive
3,ClC(Cl)(Cl)Cl,inactive
4,N#CN,inactive
5,Clc1ccc(C2(Cn3cncn3)OCCO2)c(Cl)c1,inactive
6,C=CCC1(C(C)CCC)C(=O)N=C(S)NC1=O (stereo not given),inactive
7,CCOc1ccc2c3c1O[C@H]1[C@@H](O)C=C[C@H]4[C@@H](C2)N(C)CC[C@@]341,inactive
8,[O]=[Cr](=[O])([OH])[O][Cr](=[O])(=[O])[OH],23.1 µM (active) and inactive
9,C[C@@H]([C@H](O)c1ccccc1)N(C)C,inactive
10,CC(C)Nc1ccc(Nc2ccccc2)cc1,20.6 µM (active)
11,C[C@]12CC[C@H](OS(=O)(=O)O)CC1=CC[C@@H]1[C@@H]2CC[C@]2(C)C(=O)CC[C@@H]12,inactive
12,O=C/C=C/c1ccccc1,inactive
13,c1ccc2sc(SNC3CCCCC3)nc2c1,inactive
14,C[CH2][Hg][S]c1ccccc1C(=O)O,2.31 µM (active)
15,ClC1C(Cl)C(Cl)C(Cl)C(Cl)C1Cl (stereo not given),inactive
16,C[C@H]1CCC[C@H](O)CCCCCc2cc(O)cc(O)c2C(=O)O1,14.6 µM (active)
17,O=c1[nH]c(=O)n(Cl)c(=O)n1Cl,inactive
18,CCOC(=O)c1ccccc1C(=O)OCC,inactive

row,Compound,Potency
1,O=c1ccc2cc(O[C@@H]3O[C@H](CO)[C@@H](O)[C@H](O)[C@H]3O)c(O)cc2o1,inactive
2,S=C(S)N1CCNCC1,inactive
3,O=C1C[C@@H]2OCC=C3CN4CC[C@]56c7ccccc7N1[C@H]5[C@H]2[C@H]3C[C@H]46,inactive
4,C[C@]12CCC(=O)C[C@@H]1CC[C@@H]1[C@@H]2CC[C@]2(C)[C@@H](O)CC[C@@H]12,8.2 µM (active)
5,C[N+]1(C)[C@@H]2CC[C@H]1CC(OC(=O)c1c[nH]c3ccccc13)C2 (stereo not given in full),inactive
6,Clc1ccccc1Cl,inactive
7,COC1=CC=C2[C@H]3Cc4ccc(OC)c5c4[C@@]2(CCN3C)[C@H]1O5,inactive
8,CCCCC[C@@H](O)C1C(=O)OC(C)[C@H](O)/C=C/C=C/C=C/C=C/C=C(\C)C(O)C(O)C(O)C[C@H](O)C[C@H](O)C[C@H](O)C[C@H](O)C[C@@H]1O (stereo not given in full),inactive
9,CC(Cc1ccccc1)NC=O (stereo not given),inactive
10,O=C(CS(=O)C(c1ccccc1)c1ccccc1)NO (stereo not given),inactive
11,COC(COC(N)=O)C1=C(N2CC2)C(=O)C(C)=C(N2CC2)C1=O (stereo not given),6.51 µM (active)
12,ClCC1CO1 (stereo not given),inactive
13,O=C1C[C@@H]2OCC=C3CN4CC[C@]56c7ccccc7N1[C@H]5[C@H]2[C@H]3C[C@H]46 (tested in a mixture with another compound),inactive
14,CCON=O,inactive
15,FC(F)OC(F)(F)C(F)Cl (stereo not given),inactive
16,O=Cc1ccco1,inactive
17,CCOP(=O)(OCC)O/C(=C/Cl)c1ccc(Cl)cc1Cl,10.3 µM (active)
